# Test results reported in PubChem BioAssay (NCI).
# Where “and” joins values, the source holds several entries; their conditions need not be identical. Identical values can stand only once. About 83,000 compounds went through this panel and 20% of them were active in at least one assay; those are over-represented in the sample as a whole.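 Negative percent growth values reflect cell death: -40 means 40% of the cells present at the start died, and -100 means all died.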 Values without a mark were called inactive. Calls of active or inactive are those of the source. Rule for the calls: active = growth percent below 10; inactive = the rest.
# Tested on: NCI-H460 lung
# Experiment: NCI-60 one-dose screen, 48 h (100 = growth as untreated, 0 = no growth, -100 = all killed)
# Details: 10 µM unless noted
row,SMILES,growth
1,COc1ccc(C(=O)c2c(N)c(C#N)cn2-c2ccc([N+](=O)[O-])cc2)cc1,108%
2,Fc1ccc(F)c(CNc2nc(SCCN3CCOCC3)nc3c2cnn3CC(Cl)c2ccc(Br)cc2)c1 (stereo not drawn),6.7% (active)
3,COc1ccc(N=Nc2c(N)nn3c(N)c(C#N)c(-c4ccc(F)cc4)nc23)cc1,61.1%
4,COc1cc(CNC(=O)[C@]23CCC(C)(C)CC2C2=CCC4[C@@]5(C)CCC(OC(C)=O)C(C)(C)C5CC[C@@]4(C)[C@]2(C)CC3)ccc1OCc1cn(-c2ccc(Cl)cc2Cl)nn1 (stereo partly drawn),105%
5,C/C(=N\Nc1ccc(C(=O)O)cc1)c1cnn(-c2cc(=O)[nH]c3ccc(C)cc23)c1C,109%
6,N#Cc1cc(-c2ccnc(Nc3ccc(N4CCN(C5COC5)CC4)cc3)n2)ccc1N1CCCC1,49.9%
7,O=C(N/N=C/c1ccc(Cl)cc1)c1ccc(OCc2nc3ccc(Cl)cc3[nH]2)cc1,-82.3% (active)
8,COc1ccc(-c2nc3ccccc3n2CC(=O)N=Nc2c(O)[nH]c3ccc(Br)cc23)cc1,80.6%
9,Clc1ccccc1Nc1nnc(-c2c[nH]c3ccccc23)o1,16%
10,O=C(NC(=S)N1CCN(c2ncnc3c2cnn3-c2ccccc2)CC1)c1ccc(Br)cc1,69.2%
11,COc1ccc(/C=C/c2nc3ccccc3n3c(-c4cccc([N+](=O)[O-])c4)nnc23)cc1,-35.6% (active)
12,CS(=O)(=O)Nc1cc(-c2ccc3ncnc(Nc4ccc(OCc5cccnc5)c(Cl)c4)c3c2)cnc1Cl,35.2%
13,O=C1CCC(N2C(=O)c3cccc(NCCOCCOCCOCCC(=O)NCCCC(=O)NC(c4ccc5c(c4)OCO5)c4cc(Cl)c5cccnc5c4O)c3C2=O)C(=O)C1 (stereo not drawn),26.6%
14,COc1cc(/C=C/C(=O)c2cnn(-c3cc(=O)[nH]c4ccc(C)cc34)c2C)cc(OC)c1OC,8.08% (active)
15,Cc1ccc(C(=O)Nc2cc(-n3cnc(F)c3)cc(C(F)(F)F)c2)cc1C#Cc1cnc2cccnn12,70.5%
16,COc1cc(/C=C/C(=O)c2cnn(-c3cc(=O)[nH]c4ccc(Br)cc34)c2C)cc(OC)c1OC,-60.4% (active)
17,CCCCCCCOc1ccc(S(=O)(=O)Nc2ccc(C)c(F)c2C(=O)O)cc1,102%
18,C#CCN(C)CCCOc1ccc(N(CC)C(=O)c2cc(C(C)C)c(O)cc2O)cc1Cl,-52.4% (active)
19,COC(=O)CSC1=C(C)C(=O)C(OC)=C(OC)C1=O,96.8%

row,SMILES,growth
1,Nc1cccc(-n2c(COc3ccc(I)cc3)nc3ccccc32)c1,86.2% and 108%
2,O=C(Nc1ccc(F)cc1)Nc1nc2ccc([N+](=O)[O-])cc2s1,-3.01% (active)
3,CC(=O)Nc1cccc(-n2c(COc3ccc(I)cc3)nc3ccccc32)c1,103% and 112%
4,Cc1nc2sccn2c1-c1nnc(SCC(C)C)o1,97%
5,COc1ccc2[nH]cc(-c3cc4nc(-c5cn(C)c6ncc(Br)cc56)cc(N)n4n3)c2c1,-51.3% (active)
6,Cc1nn(-c2ccccc2)c2ncn(CC(=O)N/N=C/c3ccccc3O)c(=O)c12,17.7%
7,Cc1ccccc1NC(=O)c1cccc(NC(=O)CCl)c1,41.6%
8,O=C1Nc2ccccc2/C1=C\c1ccc(OCC(=O)c2ccc(Br)cc2)cc1,58.5%
9,CN1CCN(C(=O)Oc2cc3c(c4ccccc24)[C@H](CCl)CN3C(=O)c2cc3cc(OCCCN4CCC4)ccc3[nH]2)[C@@H]2CSSC[C@H]21,-35.7% (active)
10,O=C(CSc1nc2sc3c(c2c(=O)n1-c1ccc(Cl)cc1)CCCC3)NNC(=O)c1ccc(F)cc1,88.6%
11,COC(=O)c1cc(C(C)=O)n2c3ccccc3c3ccccc3c12,110%
12,COc1ccc(NC(=O)Nc2nc3ccc([N+](=O)[O-])cc3s2)cc1,3.86% (active)
13,CN(C)CCCc1ccc(Nc2cnn(C)c(=O)c2Cl)cc1,103%
14,COc1ccc(NC2=C(I)C(=O)C(C)=C(C)C2=O)cc1,97.9%
15,CN(C(=O)CN1C(=O)/C(=C/c2ccco2)SC1=S)C1CCS(=O)(=O)C1 (stereo not drawn),95.5%
16,Cc1ccc(C(=O)C[n+]2cccc3c4ccccc4ccc32)cc1,4.31% (active)
17,Cc1ccc(/C=C/C(=O)c2ccc(S(=O)(=O)NCCNc3nc(N(C)C)nc(N4CCOCC4)n3)cc2)cc1,103%
18,C=CCSc1nnc(-c2ccc(-c3nc4ccccc4[nH]3)cc2)o1,87.1%
19,Cc1ccc(Nc2nnc(-c3c[nH]c4ccccc34)o2)c(C)c1,8.57% (active)
